This is an account of results in PubChem BioAssay (NCATS).

The source made the active and inactive calls. No rule for the calls is given here.
Potency is read from the fitted curve at half-maximal effect.

The assay has as its system HIV-1 nucleocapsid protein NCp7 (binding to TG oligonucleotide). Kind of assay: HIV Nucleocapsid (AID 346).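 Also: potency is for inhibitors that block NC binding and lower polarization.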 To be noted: HIV-1 NC / fluorescein-TGTGTGTG probe, fluorescence polarization. In a few lines:
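10 nM TG4xF probe with 100 nM nucleocapsid protein in high-salt Hepes pH 7.5 (250mM NaCl) containing 1uM ZnCl2 and reducing agents. Compound inhibition of binding was read as fluorescein polarization after 1 hr at room temperature.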
Background: Polarisation of emitted light reports the rotation of a fluorescent probe.
Consider `CN(Cc1ccco1)c1ncncc1-c1cccc(NS(C)(=O)=O)c1`, for which the Potency was > 20 µM (inactive). With `Cc1cnc(CNc2nc(-c3ccccc3Cl)nc3ccccc23)cn1` the figure was > 20 µM (inactive).

With `CCNc1ncc2nc(-c3ccccc3)c(=O)n(C[C@H]3CCCO3)c2n1`, the Potency was > 20 µM (inactive). Regarding `COc1ccc(-c2nc3cnc(N4CCOCC4)nc3n(-c3ccc(OC)cc3)c2=O)cc1`, the Potency is > 20 µM (inactive).

Take `Cc1nc2cnc(Oc3ccccc3)nc2n(CCC#N)c1=O`: the Potency is > 20 µM (inactive). To `COc1ccc(-c2nc3cnc(Nc4cccc(OC)c4)nc3n(C[C@H]3CCCO3)c2=O)cc1` belongs 14.4 µM (inactive). In the case of `O=c1c(-c2ccc(F)cc2)nc2cnc(N3CCOCC3)nc2n1C[C@H]1CCCO1`, the Potency is > 20 µM (inactive). To `CN1CCN(c2ncc3nc(-c4cccc(C#N)c4)c(=O)n(Cc4ccc(F)cc4)c3n2)CC1` belongs > 20 µM (inactive); to `CCNc1ncc2nc(C)c(=O)n(Cc3cccc(OC)c3)c2n1`, > 20 µM (inactive); to `COc1ccc(-n2c(=O)c(CCc3ccccc3)nc3cnc(N4CCNCC4)nc32)cc1`, > 20 µM (inactive).

Take `Cc1nc2cnc(OCc3ccccc3)nc2n(C)c1=O`: the Potency is > 20 µM (inactive). `CN(C)c1ncc2nc(-c3cn(C)c4ccccc34)c(=O)n(C[C@H]3CCCO3)c2n1`: the Potency was > 20 µM (inactive). With `Cc1cnc(CNc2ncnc3ccc(-c4ccc5c(c4)OCO5)cc23)cn1`, the Potency was > 20 µM (inactive). As to `N#CCCn1c(=O)c(-c2ccc(F)cc2)nc2cnc(Oc3ccccc3)nc21`, the Potency was > 20 µM (inactive). As for `Cc1cccc(CNc2nc(-c3ccc4c(c3)OCO4)nc3ccccc23)c1`, the Potency is > 20 µM (inactive). To `COc1cccc(Cn2c(=O)c(-c3cccs3)nc3cnc(N4CCOCC4)nc32)c1` belongs > 20 µM (inactive); to `Cc1noc(C)c1-c1ccc2ncnc(Nc3ccc(F)cc3)c2c1`, > 20 µM (inactive); to `COc1ccc(C(=O)N2CCC3(CC2)CN(c2ccc(-c4ccccc4)cc2)C3)cc1`, > 20 µM (inactive). With `CN(C)c1ncc2nc(-c3ccc(Cl)cc3)c(=O)n(Cc3ccc(F)cc3)c2n1` the figure was > 4 µM (inactive); with `FC(F)(F)c1cc(CN2CCCC3(CCNCC3)C2)cc(C(F)(F)F)c1`, > 20 µM (inactive); with `N#Cc1ccc(CN2CCCC3(CCNCC3)C2)cc1`, > 20 µM (inactive). In the case of `c1ccc(Nc2nc(-c3ccoc3)nc3ccccc23)cc1`, the Potency is > 20 µM (inactive).

Regarding `O=C(c1cc(C(F)(F)F)cc(C(F)(F)F)c1)N1CCC2(CCCN(c3ccccn3)C2)CC1`, the Potency is > 20 µM (inactive).

As for `Cc1nc2cnc(N3CCNCC3)nc2n(C2CC2)c1=O`, the Potency is > 20 µM (inactive). Take `COCCn1c(=O)cnc2cnc(Oc3ccccc3)nc21`: the Potency is > 20 µM (inactive). On to `O=c1c(CCc2ccccc2)nc2cnc(Nc3ccccc3)nc2n1C[C@H]1CCCO1`, for which the Potency was > 20 µM (inactive). As to `COc1ccc2[nH]cc(CCNc3cc(-c4ccccc4C)ncn3)c2c1`, the Potency was > 20 µM (inactive). As for `N#CCCn1c(=O)c(-c2cccs2)nc2cnc(N3CCOCC3)nc21`, the Potency is 4.26 µM (active). Turning to `COc1ccccc1-c1nccc(NCc2ccccc2)n1`, the Potency was > 20 µM (inactive).

For `COc1ccc(C(=O)N2CCC[C@@]3(CCN(c4ccncc4)C3)C2)cc1`, the Potency is > 20 µM (inactive). Turning to `COc1ccc(NC(=O)N2CCC3(CC2)CCN(S(=O)(=O)c2ccccc2)CC3)cc1`, the Potency was > 20 µM (inactive). Consider `COc1ccc(-c2nc3cnc(N4CCNCC4)nc3n(Cc3cccs3)c2=O)cc1`, for which the Potency was > 20 µM (inactive). With `Cc1noc(C)c1-c1ccc2ncnc(N3CCOCC3)c2c1` the figure was > 20 µM (inactive). Turning to `O=C(c1ccncc1)N1CCC2(CCN(Cc3ccccc3)CC2)CC1`, the Potency was > 20 µM (inactive). To `Cn1c(=O)c(-c2cccc(F)c2)nc2cncnc21` belongs > 20 µM (inactive).

Take `Cn1cccc1C(=O)N1CCC[C@@]2(CCN(Cc3ccccc3)C2)C1`: the Potency is > 20 µM (inactive).

In the case of `O=C(c1ccco1)N1CCC2(CC1)CCN(c1ccccn1)CC2`, the Potency was > 20 µM (inactive). As for `O=c1c(CCc2ccccc2)nc2cnc(N3CCNCC3)nc2n1CCc1ccccc1`, the Potency was > 20 µM (inactive). With `COc1ccc(-c2nc3cnc(N4CCN(C)CC4)nc3n(Cc3cccs3)c2=O)cc1` the figure was > 4 µM (inactive); with `O=C(Nc1cccc(F)c1)N1CC2(CCN(C(=O)c3ccncc3)CC2)C1`, > 20 µM (inactive).
